# Assay outcomes (PubChem BioAssay)
# NS1 inh – inhibitors of influenza NS1 protein function | Potency, µM (titrated, usually from 46.1 µM), without a hit: at the top dose activity, positive = more growth | 270,000 tested, 0.4% active | AID 2326; calls by dose curve; also: potency is read from the fitted curve at half-maximal effect; actives are rising curves; nearly all actives have a fitted effect of over 50% in size
#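 A cell-based growth assay was used: compounds that relieve NS1-induced slow growth of budding yeast raise OD600. Assay medium was yeast nitrogen base with ammonium sulphate and -URA supplement, pH 6.0, with 2% galactose.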
# Shiga inhibitor – blocks Shiga toxin action in Vero cells | Vero cells, Shiga toxin protein synthesis inhibition reporter | inhibition, % at 38.7 µM | 290,000 tested, 9.2% active | AID 2315; in the data active = inhibition mostly above about 28%, no sharp cut-off; inactive = mostly below about 43%; also: 0% is about no effect
# Cycloheximide cs – counter-screen hit for Shiga toxin inhibitors, cycloheximide | cell reporter, cycloheximide protein synthesis inhibition counterscreen | max response, % | 300,000 tested, 12% active | AID 2314; in the data active = max response mostly above about 13%, no sharp cut-off; inactive = mostly below about 14%; also: read at 38.3 µM for the half of the compounds with a filed dose; 0% is about no effect
# Pf growth 48h – inhibits P. falciparum growth in the first generation, 48 h; P. falciparum luciferase growth in erythrocytes, 48 h; Potency, µM (doses to about 28.7 µM), inactives show top-dose activity change, negative = inhibition, actives largely listed as inhibitors; 310,000 tested, 5.9% active; also: potency is read from the fitted curve at half-maximal effect; % is scaled to controls: 0 for no effect and ±100 for the full control effect
#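 Luminescence readout; reporter = integrated firefly luciferase in P. falciparum. RBC culture at 2% hematocrit, 0.1% parasitemia final, 37 C/5% CO2; decreased signal taken as growth inhibition.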
# Pf growth 96h – inhibits malaria parasite growth, 96 h. P. falciparum luciferase reporter growth, 96 h. Potency, µM (top dose mostly 28.7 µM), for the others: top-dose activity change, negative = inhibition, most hits filed as inhibitors. 320,000 tested, 6.9% active; also: potency is read from the fitted curve at half-maximal effect; % is scaled to controls: 0 for no effect and ±100 for the full control effect
#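 Luminescence readout: decreased luciferase signal marks inhibited growth of reporter-expressing P. falciparum in infected red cells (2% hematocrit, 0.05% parasitemia final), exposed to compound two generations (96 h, 37 C, 5% CO2).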
# The depositor's hits bear a star; i = inactive; ? = inconclusive; . = not tested or not shown; [ ] = dose if it differs, or a comment. Most compounds without a hit are left out; they make up all but 21% or so of the library. Unless noted, calls follow the shape of the dose curve; as a rule, active = well fitted inhibition curve with a large enough effect; inconclusive = small, poorly fitted or top-dose-only effect, or another doubt; inactive = no such curve, though single readings can be large or run the other way.
SMILES,NS1 inh,Shiga inhibitor,Cycloheximide cs,Pf growth 48h,Pf growth 96h
COc1ccc(/C=C2/N=C3CCCCCN3C2=O)cc1OC,1.1%,11.0*,11.5,-12.8%,-20.0%
CCCN(CC(=O)Nc1ccc(F)c(F)c1F)C(=O)c1cc([N+](=O)[O-])ccc1N1CCOCC1,.,.,.,8.2%,?
CCC(=O)Nc1cccc(C2=NN(c3ccccc3)C(c3ccc(OC)cc3)C2)c1 (stereo not given),4.2%,-14.8,1.9,?,13.1µM*
CC(/C=C/c1ccccc1)=N\NC(=O)CCc1ccccc1,-0.3%,16.5,7.1,?,32.2%
Cc1csc(NC(=O)COc2ccc3c(c2)CCC3)n1,.,.,.,384.7%,270.6%
COc1cc(-c2cc(C(=O)Nc3ccc(S(=O)(=O)NCc4ccco4)cc3)c3ccccc3n2)cc(OC)c1OC,20.8%,9.7,3.5,10.4µM*,16.5µM*
Cc1ccc(OCCC(=O)OCC(=O)N2CCN(S(=O)(=O)c3ccc(C)cc3C)CC2)cc1,.,.,.,10.2%,1.3%
Cc1ccccc1CSCCNC(=O)COc1ccc(Cl)cc1,-24.4%,11.8,1.0,-3.3%,?
CC(C)OC(=O)c1cn(-c2ccccc2)nc1-c1ccco1,-11.9%,-6.1,1.5,10.4µM*,-3.5%
O=C(O)CSc1cc(NS(=O)(=O)c2ccc(Cl)cc2)c2ccccc2c1O,-40.2%,18.2,14.4,?,?
Cc1ccc2c(c1)sc1nc(=O)n(-c3ccccc3)c(=O)n12,0.9%,93.0*,44.6*,406.2%,138.7%
COc1ccc(-n2nc(C(=O)Nc3nc4ccc(OC)cc4s3)c3ccccc3c2=O)cc1,9.2%,-14.2,-10.0,14.8%,-25.0%
Cc1ccc(Cl)cc1NC(=O)COC(=O)C12CC3CC(CC(C3)C1)C2,1.2%,35.9,-2.7,3.7µM*,7.38µM*
O=C(CSc1ccc2c(c1)OCCO2)NCc1ccccc1,.,35.3,18.4,16.6%,-24.5%
COc1ccc(-c2cn3ccc4ccccc4c3n2)cc1,3.2%,63.8*,37.0*,i,150.2%
O=C(NCCN1C(=O)C2C3C=CC(C3)C2C1=O)Nc1ccccc1 (stereo not given),-9.1%,9.0,20.1,.,?
Clc1ccc(-c2cn3cc(Cl)ccc3n2)cc1,-2.8%,73.9*,42.2*,.,77.8%
COc1ccc(NC(=O)NC2(C(=O)N3CCCC(C)C3)CCCCC2)cc1 (stereo not given),6.1%,15.6,-5.8,-0.5%,17.2%
CCCN1CCN(CCCNC(=S)Nc2ccc3nc(N4CCN(CC)CC4)cc(C)c3c2)CC1,-5.4%,-5.5,-2.2,?,-1.0%
C=CCNC(=S)Nc1sc2c(c1C(N)=O)CCCC2,0.4%,55.9,14.7*,7.2%,1.9%
O=NN1CCN(c2ccncc2S(=O)(=O)N2CCCCC2)CC1,0.3%,6.1,-0.5,-5.8%,-21.8%
Cc1c(C(=O)Nc2nonc2-c2ccc(F)cc2)oc2ccc(F)cc12,-13.2%,2.9,14.8,?,-29.5%
CCCCNc1nc2c(c(=O)n(Cc3ccccc3)c(=O)n2C)n1C,5.4%,-2.3,1.5,?,142.9%
O=C(N/N=C/c1ccc2nccnc2c1)c1ccc(Br)cc1,-35.1%,-7.5,-2.4,?,13.6%
CC(=O)c1ccc(C(=O)NC2CCCN(Cc3ccccc3F)C2)cc1 (stereo not given),0.1%,.,-1.6,-10.9%,5.86µM*
Cc1cc(C)nc(N/N=C/C(Cl)=C/c2ccccc2)n1,-10.9%,49.7*,29.8*,.,3.7µM*
O=C(COc1ncnc2ccccc12)N1CCOCC1,-0.3%,-16.4,-1.5,.,-9.2%
Cc1ccc(/C=N/NC(=O)C2(C)CC2(Br)Br)cc1 (stereo not given),1.1%,37.9,13.2*,2.8%,?
